This is an account of results in PubChem BioAssay (Tox21).

A number with no mark means an inactive call. Inconclusive results are not listed. Activity calls are given as the source filed them. Unless noted, calls come from the whole dose curve; as a rule, active = well fitted curve in the direction sought with a large enough effect in the repeat runs; inconclusive = weak or mixed curves; inactive = no such curve, though single readings can be large; an effect the other way counts as inactive or inconclusive.

Assay [1] can be described thus: qHTS assay to identify small molecule agonists of the androgen receptor (AR) signaling pathway in the presence of an antagonist - cell viability counter screen (AID 1259379). Note: nearly all actives have a fitted effect of over 25% in size. Note: potency is the fitted concentration of half-maximal effect. The essentials:
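Nilutamide-containing (3.0uM final) MDA-kb2 cultures, 3,000 cells/well, were treated with compounds across 15 concentrations. After 16 hr at 37C with no CO2, cell viability was determined by CellTiter-Fluor fluorescence in the luciferase assay wells.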
(qHTS replaces the single test concentration by a dilution series.)

A short description of assay [2]: qHTS assay to identify small molecule antagonists of the estrogen receptor beta (ER-beta) signaling pathway - cell viability counter screen (AID 1259382).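 Note: HEK293T cells carrying ER-beta-UAS-bla reporter stimulated with estradiol; series mostly up to about 92 µM; nearly all actives have a fitted effect of over 55% in size.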 The method, boiled down:
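Viability is scored by CellTiter-Glo luminescence (30 min, room temperature) in ER-beta-UAS-bla HEK293T wells already read for reporter fluorescence. Compound exposure lasts 16 hr at 37C alongside 1nM 17-beta-estradiol in charcoal-stripped serum medium.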

The nature of assay [3]: qHTS assay to identify small molecule agonists or antagonists of the thyroid stimulating hormone receptor (TSHR) signaling pathway - wild type cell line counter screen (AID 1259384; calls by dose curve). The method, boiled down:
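Wild-type HEK293 cells were plated 18 h at 37 C/5% CO2, pin-dosed with compound plus Ro20-1724 medium, held 30 min at room temperature, then given cAMP-d2 and anti-cAMP-cryptate; fluorescence was read after 1 h. Fifteen concentrations, triplicate.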

Assay [4] addresses Thyrotropin receptor (Homo sapiens) (UniProt P16473). The assay is described as follows: qHTS assay to identify small molecule antagonists of the thyroid stimulating hormone receptor (TSHR) signaling pathway (AID 1259385; calls by dose curve; note: nearly all actives have a fitted effect of over 20% in size). The essentials: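 TSHR-HEK293 cells were plated and held 18 h at 37C/5% CO2, then given compound plus Ro20-1724 and stimulated with TSH at 1.5 ng/mL final. After 30 min at room temperature, cAMP was detected with cAMP-d2/anti-cAMP-cryptate (1 h) by fluorescence.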

A short description of assay [5]: qHTS assay to identify small molecule agonists of the estrogen receptor alpha (ER-alpha) signaling pathway in the presence of an antagonist - cell viability counter screen (AID 1259386).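 Note: series mostly up to about 92 µM; cells exposed to compounds for 22 h at 37 °C before the viability read; nearly all actives have a fitted effect of over 30% in size.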 The method, boiled down: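 In this counter screen, compound effects on VM7Luc4E2 viability were tested in the presence of the antagonist ICI-182,780 at 10.0nM final. Compounds were dosed at 15 concentrations, exposure lasted 22hr, and the CellTiter-Fluor signal was read.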

For assay [6], the target named is Progesterone receptor (Homo sapiens) (UniProt P06401). The assay is described as follows: qHTS assay to identify small molecule agonists of the progesterone receptor (PR) signaling pathway (AID 1346784; calls by dose curve; note: nearly all actives have a fitted effect of over 30% in size; note: potency is the fitted concentration of half-maximal effect). The method, boiled down: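 PR-UAS-bla HEK 293T cells (beta-lactamase reporter under UAS) in 2% charcoal-stripped FBS, dosed with 23 nL compound after 6 hr, incubated 16hr at 37C. LiveBLAzer B/G FRET substrate added, fluorescence read after 2 hours.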
Chain of Progesterone receptor (Homo sapiens) (P06401 whole entry, looked up): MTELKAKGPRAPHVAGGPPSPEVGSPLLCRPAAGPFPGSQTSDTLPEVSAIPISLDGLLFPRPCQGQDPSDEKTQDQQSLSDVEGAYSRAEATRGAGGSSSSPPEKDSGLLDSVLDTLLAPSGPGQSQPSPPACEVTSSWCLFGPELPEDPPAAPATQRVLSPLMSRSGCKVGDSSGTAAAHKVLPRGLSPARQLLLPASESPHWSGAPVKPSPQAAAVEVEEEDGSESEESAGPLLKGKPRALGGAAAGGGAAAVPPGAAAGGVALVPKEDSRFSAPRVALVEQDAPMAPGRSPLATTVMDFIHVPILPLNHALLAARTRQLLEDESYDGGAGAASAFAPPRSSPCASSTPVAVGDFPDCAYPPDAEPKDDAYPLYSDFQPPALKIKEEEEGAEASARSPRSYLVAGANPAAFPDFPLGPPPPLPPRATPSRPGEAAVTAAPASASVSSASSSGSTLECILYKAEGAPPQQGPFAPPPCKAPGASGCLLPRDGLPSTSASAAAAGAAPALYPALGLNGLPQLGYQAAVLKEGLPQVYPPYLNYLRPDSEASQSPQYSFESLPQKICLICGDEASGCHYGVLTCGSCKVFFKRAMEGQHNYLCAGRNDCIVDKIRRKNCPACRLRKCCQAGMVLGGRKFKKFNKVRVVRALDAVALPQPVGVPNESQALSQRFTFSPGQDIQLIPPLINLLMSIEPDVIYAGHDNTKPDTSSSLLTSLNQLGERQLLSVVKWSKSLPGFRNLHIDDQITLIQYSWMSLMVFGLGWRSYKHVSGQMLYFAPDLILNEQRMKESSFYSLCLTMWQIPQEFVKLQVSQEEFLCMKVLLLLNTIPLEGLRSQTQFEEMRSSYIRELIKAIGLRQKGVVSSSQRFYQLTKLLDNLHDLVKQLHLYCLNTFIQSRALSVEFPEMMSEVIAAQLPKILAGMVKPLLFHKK

The target is the same in assay [7]. Nature of the assay: qHTS assay to identify small molecule antagonists of the progesterone receptor (PR) signaling pathway (AID 1346795; active = well fitted inhibition curve with a large enough effect in the signal ratio in the repeat runs, not every such curve was filed as active; the % refers to the signal ratio; note: potency is the fitted concentration of half-maximal effect). The essentials: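 PR-UAS-bla HEK293T cells with beta-lactamase reporter under UAS control, in 2% charcoal-stripped FBS, treated with compounds plus 1 nM promegestone (R5020, final) for 16 hr at 37C. Read-out: FRET beta-lactamase substrate fluorescence after 2 hr at room temperature.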

Assay [8] can be described thus: qHTS assay to identify small molecule antagonists of the TGF-beta/Smad signaling pathway - cell viability counter screen (AID 1346824). Note: nearly all actives have a fitted effect of over 50% in size. The essentials:
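SBE-bla HEK 293T cells were plated overnight at 37 C, then given compounds in DMSO plus TGF-beta1 (added as 0.25 ng/mL solution) for 5 hr. After the bla read, CellTiter-Glo was added to the same wells and luminescence read after 30 min at room temperature.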

A short description of assay [9]: qHTS assay to identify small molecule agonists of the TGF-beta/Smad signaling pathway - cell viability counter screen (AID 1346829). Note: top concentration of the series differs between compounds; nearly all actives have a fitted effect of over 45% in size. The essentials: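 SBE-bla HEK 293T cells plated overnight, compound exposure 5 hr at 37 C. Viability read in the same wells by CellTiter-Glo luminescence after 30 min at room temperature, following the beta-lactamase read.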
Assay [10] addresses Thyrotropin-releasing hormone receptor (Homo sapiens) (UniProt P34981). Nature of the assay: qHTS assay to identify small molecule antagonists of the thyrotropin-releasing hormone receptor (TRHR) signaling pathway (AID 1346877; active = well fitted inhibition curve with a large enough effect in the repeat runs, not every such curve was filed as active; note: series mostly up to about 51 µM). The essentials: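 Kinetic fluorescence (3 min, 1 s resolution) following stimulation with TRH at 1 nM final; HEK293 cells bearing human TRHR; 5 min compound preincubation at RT; concentration-response over 15 points, triplicates.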

Assay [11] shares this target. Nature of the assay: qHTS assay to identify small molecule agonists of the thyrotropin-releasing hormone receptor (TRHR) signaling pathway (AID 1346891; calls by dose curve; note: series mostly up to about 58 µM). The essentials: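 HEK293 cells expressing TRHR plated 18 h at 37 C/5% CO2, calcium dye-loaded 2 h at 37 C, then compound added (agonist mode); kinetic calcium fluorescence read 3 min at 1 s intervals; 15 concentrations in triplicate.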

A short description of assay [12]: qHTS assay to identify small molecule antagonists of the progesterone receptor (PR) signaling pathway - cell viability counter screen (AID 1346798). Note: series mostly up to about 92 µM; nearly all actives have a fitted effect of over 50% in size. The method, boiled down:
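PR-UAS-bla HEK293T cells, 3,000/well in 2% charcoal-stripped FBS medium, dosed with compounds plus R5020 agonist and incubated 16 h at 37C. Viability then measured in the same wells by CellTiter-Glo luminescence after 30 min at RT.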

A short description of assay [13]: qHTS assay to identify small molecule agonists of the TGF-beta/Smad signaling pathway (AID 1346859; active = well fitted activation curve with a large enough effect in the signal ratio in the repeat runs, not every such curve was filed as active; the % refers to the signal ratio; note: series mostly up to about 77 µM). The essentials: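 SBE-bla HEK293T cells plated overnight, then compound exposure for 5 h at 37 C. Beta-lactamase reporter read with LiveBLAzer B/G FRET substrate after 2 h at room temperature, fluorescence at 405 nm excitation, 460/530 nm emission.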
A short description of assay [14]: Human pregnane X receptor (PXR) small molecule agonists, qHTS cell viability counter screen (AID 1346977). Note: nearly all actives have a fitted effect of over 50% in size. The essentials:
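PXR-Luc HepG2 cells (2,000/well, 5% charcoal-stripped FBS) preincubated 5 hr, then exposed to compounds 24 hr at 37 C. Viability read in the same wells by CellTiter-Fluor fluorescence, reagent added at 23 hr, 1 hr incubation.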

Assay [15] addresses Androgen receptor (Homo sapiens) (UniProt P10275). Nature of the assay: qHTS assay to identify small molecule agonists of the androgen receptor (AR) signaling pathway in the presence of an antagonist (AID 1259381; calls by dose curve; note: nearly all actives have a fitted effect of over 15% in size). The essentials:
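Reporter-gene luminescence from MDA-kb2 cells exposed 16hr at 37C (0% CO2) to 15-point compound titrations with 3.0uM final nilutamide as AR antagonist.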

Assay [16] addresses Estrogen receptor (Homo sapiens) (UniProt P03372). Nature of the assay: qHTS assay to identify small molecule agonists of the estrogen receptor alpha (ER-alpha) signaling pathway in the presence of an antagonist (AID 1259383; calls by dose curve; note: top concentration of the series differs between compounds; nearly all actives have a fitted effect of over 15% in size). The method, boiled down:
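Readout was ERE-driven luciferase luminescence in VM7Luc4E2 cells, which express full-length ER-alpha endogenously. Compounds were tested at 15 concentrations for 22hr alongside 10.0nM ICI-182,780 (final concentration).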

The nature of assay [17]: qHTS assay to identify small molecule agonists of the progesterone receptor (PR) signaling pathway - cell viability counter screen (AID 1346799; calls by dose curve; note: nearly all actives have a fitted effect of over 45% in size). The method, boiled down: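 Counter screen in the PR-UAS-bla HEK293T wells (2% charcoal-stripped FBS, 16 h compound exposure at 37 C) after the bla read. CellTiter-Glo added, 30 min at room temperature, luminescence read as cell viability.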

Assay [18] in a line: qHTS assay to identify small molecule agonists of the estrogen receptor beta (ER-beta) signaling pathway - cell viability counter screen (AID 1259380). Note: nearly all actives have a fitted effect of over 30% in size. The method, boiled down: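 Steps: plate ER-beta-UAS-bla HEK293T cells, rest 6 hr; add compounds in DMSO; incubate 16 hr at 37C, 5% CO2; add FRET substrate 2 hr; add CellTiter-Glo, wait 30 min at room temperature; read luminescence.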

Chain of Thyrotropin-releasing hormone receptor (Homo sapiens) (P34981 whole entry, looked up): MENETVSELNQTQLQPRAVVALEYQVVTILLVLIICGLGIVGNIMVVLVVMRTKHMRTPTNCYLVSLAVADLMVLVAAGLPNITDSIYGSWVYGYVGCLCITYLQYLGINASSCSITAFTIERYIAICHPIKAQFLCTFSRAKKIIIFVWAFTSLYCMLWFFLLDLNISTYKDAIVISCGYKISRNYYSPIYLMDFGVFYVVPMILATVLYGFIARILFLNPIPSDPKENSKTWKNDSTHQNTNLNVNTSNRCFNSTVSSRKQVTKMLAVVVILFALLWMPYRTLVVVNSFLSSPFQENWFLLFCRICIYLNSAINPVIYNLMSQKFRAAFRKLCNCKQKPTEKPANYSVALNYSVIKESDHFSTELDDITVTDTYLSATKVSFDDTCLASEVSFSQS
Chain of Thyrotropin receptor (Homo sapiens) (P16473 whole entry, looked up): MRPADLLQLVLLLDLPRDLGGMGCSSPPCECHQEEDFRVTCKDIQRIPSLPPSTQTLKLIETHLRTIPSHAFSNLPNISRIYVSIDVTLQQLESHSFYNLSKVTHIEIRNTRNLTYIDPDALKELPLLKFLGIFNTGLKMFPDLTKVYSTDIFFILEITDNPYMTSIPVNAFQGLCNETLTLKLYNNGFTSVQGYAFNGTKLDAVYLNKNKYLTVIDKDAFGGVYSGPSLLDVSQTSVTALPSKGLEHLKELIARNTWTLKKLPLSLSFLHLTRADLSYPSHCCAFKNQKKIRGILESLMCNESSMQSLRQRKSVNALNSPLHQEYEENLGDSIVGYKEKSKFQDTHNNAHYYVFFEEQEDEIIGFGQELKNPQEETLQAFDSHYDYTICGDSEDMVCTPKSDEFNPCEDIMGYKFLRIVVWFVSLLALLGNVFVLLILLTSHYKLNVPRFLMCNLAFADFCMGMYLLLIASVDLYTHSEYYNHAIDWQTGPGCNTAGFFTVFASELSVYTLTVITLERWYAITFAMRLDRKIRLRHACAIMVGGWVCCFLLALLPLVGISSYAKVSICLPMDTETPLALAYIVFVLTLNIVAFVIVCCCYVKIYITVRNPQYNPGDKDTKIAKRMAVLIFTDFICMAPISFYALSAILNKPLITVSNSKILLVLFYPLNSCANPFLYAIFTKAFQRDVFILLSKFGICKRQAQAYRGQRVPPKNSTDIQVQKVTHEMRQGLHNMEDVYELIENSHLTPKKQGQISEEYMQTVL
Chain of Estrogen receptor (Homo sapiens) (P03372 whole entry, looked up): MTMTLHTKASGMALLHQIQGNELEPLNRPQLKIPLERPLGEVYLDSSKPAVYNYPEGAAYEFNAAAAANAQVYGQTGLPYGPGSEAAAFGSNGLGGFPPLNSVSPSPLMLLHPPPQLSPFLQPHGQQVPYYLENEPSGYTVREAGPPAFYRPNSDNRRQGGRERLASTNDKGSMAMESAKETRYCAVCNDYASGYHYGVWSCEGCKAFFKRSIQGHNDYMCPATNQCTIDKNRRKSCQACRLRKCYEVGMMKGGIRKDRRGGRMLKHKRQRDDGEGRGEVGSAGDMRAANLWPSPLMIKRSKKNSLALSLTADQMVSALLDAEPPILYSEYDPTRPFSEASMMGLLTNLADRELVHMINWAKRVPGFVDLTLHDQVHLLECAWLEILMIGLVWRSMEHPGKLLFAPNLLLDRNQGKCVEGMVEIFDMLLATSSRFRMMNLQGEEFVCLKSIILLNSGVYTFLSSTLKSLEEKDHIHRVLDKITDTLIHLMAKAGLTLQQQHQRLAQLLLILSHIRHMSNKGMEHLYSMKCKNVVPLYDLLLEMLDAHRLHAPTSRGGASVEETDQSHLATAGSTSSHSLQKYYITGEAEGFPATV
Chain of Androgen receptor (Homo sapiens) (P10275 whole entry, looked up): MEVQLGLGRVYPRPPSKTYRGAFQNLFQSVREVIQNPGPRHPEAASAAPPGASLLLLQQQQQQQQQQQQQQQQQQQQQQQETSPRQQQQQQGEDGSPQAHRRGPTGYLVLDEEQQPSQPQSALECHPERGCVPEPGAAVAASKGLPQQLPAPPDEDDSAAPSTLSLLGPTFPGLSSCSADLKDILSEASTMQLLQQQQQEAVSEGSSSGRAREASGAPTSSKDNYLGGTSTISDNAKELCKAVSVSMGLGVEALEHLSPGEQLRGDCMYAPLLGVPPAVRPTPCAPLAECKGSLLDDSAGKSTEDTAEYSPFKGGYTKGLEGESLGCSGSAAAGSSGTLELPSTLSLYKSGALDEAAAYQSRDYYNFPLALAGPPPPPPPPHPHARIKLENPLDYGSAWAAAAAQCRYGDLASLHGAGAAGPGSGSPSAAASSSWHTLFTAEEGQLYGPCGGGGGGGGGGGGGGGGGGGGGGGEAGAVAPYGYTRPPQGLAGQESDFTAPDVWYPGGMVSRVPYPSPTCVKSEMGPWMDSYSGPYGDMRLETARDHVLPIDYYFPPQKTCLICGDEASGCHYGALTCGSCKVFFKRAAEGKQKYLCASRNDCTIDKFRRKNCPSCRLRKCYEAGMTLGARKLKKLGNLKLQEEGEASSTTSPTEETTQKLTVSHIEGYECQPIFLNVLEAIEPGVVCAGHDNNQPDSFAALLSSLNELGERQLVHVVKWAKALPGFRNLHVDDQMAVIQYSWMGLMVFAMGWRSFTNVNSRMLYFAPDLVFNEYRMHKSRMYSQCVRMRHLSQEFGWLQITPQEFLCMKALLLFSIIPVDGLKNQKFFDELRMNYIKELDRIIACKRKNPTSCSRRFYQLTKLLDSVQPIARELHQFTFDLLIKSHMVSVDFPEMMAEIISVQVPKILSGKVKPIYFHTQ

With `CCO[C@@H]1O[C@H](C(COCc2ccccc2)OCc2ccccc2)[C@H](OCc2ccccc2)[C@H]1O` (some centres not stated), the Potency entry in assay [1], in [2], in assay [4], in assay [5], in assay [6] and in [8] was “inactive” throughout. Besides, the Potency entry in assay [9] and in assay [10] was “inactive” each time. Besides, the call in assay [3] and in assay [11] was inactive. Besides, the Potency in [7] was 26.6 µM (active).

Regarding `O=C1OC2(c3ccc(O)cc3Oc3cc(O)ccc32)c2ccc(N=C=S)cc21`, the Potency entry in assay [2], in [4], in assay [5], in [7], in assay [12] and in assay [8] was “inactive” each time. Also, the Potency result in [9], in [13] and in [14] was “inactive” in each case. In addition, the outcome in assay [3] was inactive. Besides, in assay [6], the Potency is 0.879 µM (active).

Consider `CCOC(=O)Cn1cccc1-c1nc(-c2ccc(OC)cc2)c(-c2ccc(OC)cc2)s1`, for which the outcome in assay [15] and in [11] was inactive. Moreover, the Potency result in [16], in assay [5], in [6], in [7], in [12] and in assay [17] was “inactive” each time. The Potency entry in assay [8], in [9], in [13], in [10] and in [14] was “inactive” each time.

In the case of `CCC(COC(=O)CCS)(COC(=O)CCS)COC(=O)CCS`, the Potency entry in assay [18], in [2], in assay [16], in [4], in assay [5] and in assay [6] was “inactive” throughout. The Potency result in assay [7], in assay [12], in [8], in assay [9], in assay [13] and in assay [10] was “inactive” throughout. Further, the Potency entry in assay [14] is “inactive”. Moreover, the compound was classed as inactive in assay [3] and in assay [11].

With `O=C(O)CCN(C1(C(=O)NO)CCCC1)S(=O)(=O)c1ccc(Oc2ccc(F)cc2)cc1`, the Potency entry in assay [18], in [2], in [4], in assay [5], in assay [6] and in assay [7] was “inactive” throughout. The Potency result in [12], in [17], in [8], in [9], in [13] and in assay [10] was “inactive” each time. The Potency result in assay [14] was “inactive”. Further, the compound was called inactive in assay [3] and in [11].

As for `CNC(=O)c1ccccc1Sc1ccc2c(/C=C/c3ccccn3)n[nH]c2c1`, the Potency was 26.6 µM (active) in [1] and 16.8 µM (active) in assay [7]. In addition, the compound was classed as inactive in [3] and in [11]. Besides, the Potency result in assay [4], in [13] and in assay [10] was “inactive” in each case.
